Shown are actives, neighbours in structure and some others; about 2.4% of the full set was active somewhere.
Pol kappa inh-1: inhibitors of human DNA polymerase kappa; Q9UBT6; purified Pol kappa, fluorescent DNA synthesis assay, 10 min; Potency, µM (doses to about 107 µM), actives largely listed as inhibitors; 0.53% of 400,000 active; AID 588579
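Kinetic fluorescence readout at 0 and 10 min followed reaction start with substrate at 50 nM final. Beforehand, enzyme (10 nM Pol kappa) stood 15 min with compound at room temperature; buffer-only wells were negative controls.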
POLB inh: blocks human DNA polymerase beta activity; Potency, µM (series often up to 114 µM), usual class: inhibitors; AID 485314; 1.3% of 340,000 active; P06746; Pol beta primer extension/strand displacement, fluorescence kinetic
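Preincubation: enzyme (10 nM) with compound, 15 min, RT. Reaction: substrate added to 50 nM final. Reads: 0 and 10 min. Analysis: normalized, Hill fit.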
TDP1 block: inhibitors of human tyrosyl-DNA phosphodiesterase TDP1; Q9NUW8; recombinant TDP1, AlphaScreen DNA substrate cleavage; Potency, µM (highest dose often 130 µM), usual class: inhibitors; 0.28% of 350,000 active; AID 485290; also: nearly all actives have a fitted effect of over 40% in size
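Here, a 5' biotin and 3' phosphotyrosine-FITC DNA oligonucleotide reports Tdp1 activity: intact substrate bridges AlphaScreen beads, while cleavage leaves a 3' phosphate and drops signal. All incubations at room temperature.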
Pol iota inh: DNA polymerase iota (human) inhibition; Q9UNA4; Pol iota fluorescent replication assay, 10 min; Potency, µM (top dose mostly 115 µM), usual class: inhibitors; 1% of 390,000 active
Target sequence (Q9UNA4 whole entry, looked up): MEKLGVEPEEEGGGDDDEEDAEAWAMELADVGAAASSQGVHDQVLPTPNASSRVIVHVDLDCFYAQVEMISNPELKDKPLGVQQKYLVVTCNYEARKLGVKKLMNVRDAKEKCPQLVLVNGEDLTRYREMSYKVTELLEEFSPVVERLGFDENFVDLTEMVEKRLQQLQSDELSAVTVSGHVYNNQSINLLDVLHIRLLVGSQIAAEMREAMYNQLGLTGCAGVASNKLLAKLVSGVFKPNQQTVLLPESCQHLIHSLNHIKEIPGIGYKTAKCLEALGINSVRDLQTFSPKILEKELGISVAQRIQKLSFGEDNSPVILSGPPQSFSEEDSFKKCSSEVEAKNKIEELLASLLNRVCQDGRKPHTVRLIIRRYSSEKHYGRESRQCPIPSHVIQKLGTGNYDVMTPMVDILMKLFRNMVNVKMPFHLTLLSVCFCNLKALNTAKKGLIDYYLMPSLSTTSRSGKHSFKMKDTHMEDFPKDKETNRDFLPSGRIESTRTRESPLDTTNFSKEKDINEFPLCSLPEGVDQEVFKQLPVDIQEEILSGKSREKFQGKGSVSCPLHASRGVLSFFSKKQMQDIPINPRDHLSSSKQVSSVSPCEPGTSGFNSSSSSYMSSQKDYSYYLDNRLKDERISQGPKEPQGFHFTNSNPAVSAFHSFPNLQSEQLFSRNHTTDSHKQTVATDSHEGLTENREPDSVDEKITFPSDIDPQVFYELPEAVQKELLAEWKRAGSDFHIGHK
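Fluorescent replication assay read twice, at 0 min and 10 min after adding 50 nM (final) substrate. Enzyme (10 nM) and compounds were first incubated 15 min at room temperature; enzyme-free buffer wells were negative controls.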
Pol eta inh-1: blocks human DNA polymerase eta activity | Q9Y253 | recombinant Pol eta, fluorescent DNA replication assay | Potency, µM (top dose mostly 114 µM), most hits filed as inhibitors | 1.2% of 390,000 active | AID 588591
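Pol eta (10 nM) was preincubated with compounds for 15 min at room temperature, after which fluorescent replication substrate (50 nM final) was added to start the reaction. Fluorescence was read kinetically at 0 and 10 min.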
FEN1 inhibitor: inhibitors of human flap endonuclease 1. AID 588795. Potency, µM (titrated, usually from 114 µM), hits mostly inhibitors. Recombinant FEN1 flap cleavage, fluorescence, 15 min. 0.35% of 390,000 active. P39748; also: nearly all actives have a fitted effect of over 65% in size
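In this screen, 50 nM flap DNA substrate was added to 10 nM FEN1 pretreated with compound for 15 min at room temperature; cleavage was followed with reads at 0 and 15 min, and Hill fitting gave concentration–response parameters.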
GALK confirm: galactokinase (human) inhibition, confirmation. shares compounds with Pol eta inh-1. purified GALK, Kinase-Glo ATP depletion luminescence. Potency, µM (top dose mostly 115 µM), actives largely listed as inhibitors. 70% of 150 active. AID 2015
Redox cycling: redox cycling activity in phenol red-HRP assay; shares compounds with Pol eta inh-1; Phenol red-HRP H2O2 redox cycling, absorbance 600 nm; Potency, µM (doses to about 115 µM), usual class: inhibitors; 40% of 150 active; AID 2035
HEK293 viability: reduces HEK-293 cell viability in GALK counter-screen. shares compounds with Pol eta inh-1. HEK-293 viability, ATP luminescence (CellTiter-Glo), 24/48 h. Potency, µM (series often up to 46.1 µM), usual class: inhibitors. 10% of 170 active. AID 2547
Pol kappa inh-2: confirmation of human DNA polymerase kappa inhibitors; shares compounds with Pol eta inh-1; purified Pol-kappa, fluorescent strand-displacement substrate; Potency, µM, most hits filed as inhibitors; 76% of 920 active
Pol eta inh-2: Pol eta (human) inhibition, cherry-pick confirmation; shares compounds with Pol eta inh-1; 64% of 2,600 active; Pol eta primer extension, TAMRA/BHQ fluorescence, 10 min; Potency, µM, hits mostly inhibitors
Each line names hits and unclear results; the compound was inactive in the other large screens (follow-up assays come after a bar, where shown). Calls follow the shape of the dose curve; as a rule, active = well fitted curve in the direction sought with a large enough effect; inconclusive = small, poorly fitted or top-dose-only effect, or another doubt; inactive = no such curve, though single readings can be large; an effect the other way counts as inactive or inconclusive.

Cc1ccc(NC(=O)CSc2nc(-c3ccco3)nc3cc(=O)[nH]n23)c(Cl)c1	Pol kappa inh-1 inconclusive, POLB inh 50µM, TDP1 block 50µM, Pol iota inh 40µM, Pol eta inh-1 45µM | Pol eta inh-2 48
Clc1ccc2nc[nH]c2c1	none (no result: POLB inh, TDP1 block, Pol eta inh-1)
COc1cc(C(=O)O)cc(OC)c1OCc1cc(C(=O)O)oc1C	POLB inh 17.8µM, Pol iota inh inconclusive, Pol eta inh-1 3.16µM (no result: TDP1 block) | Pol kappa inh-2 42.3 | Pol eta inh-2 47.8
COc1cc(Br)c(C(=O)c2nccc3cc(OC)c(OC)cc23)cc1OC	Pol iota inh 1.78µM, Pol eta inh-1 79.4µM | Pol eta inh-2 inconclusive
CCOC(=O)c1cccc(-n2cccc2/C=C2\NC(=O)N(CC(=O)O)C2=O)c1	none (no result: POLB inh)
C=CCN(CC=C)S(=O)(=O)c1ncn[nH]1	Pol kappa inh-1 inconclusive, POLB inh inconclusive, TDP1 block 40µM, Pol iota inh inconclusive, Pol eta inh-1 8.9µM | Pol eta inh-2 inconclusive
COc1cc(/C=C2\C(=N)N3N=C(S(=O)(=O)CC(C)C)SC3=NC2=O)ccc1OC(=O)c1ccco1	none (no result: Pol kappa inh-1, Pol iota inh, Pol eta inh-1, FEN1 inhibitor) | GALK confirm 27µM | Redox cycling inactive | HEK293 viability inactive
COc1ccc2nc(N3C(=O)/C(=C/c4ccccc4)NC3=S)sc2c1	POLB inh inconclusive, Pol eta inh-1 31.6µM | Pol kappa inh-2 inconclusive
CCOCCCNc1nc2c(C)cccn2c(=O)c1/C=C1\SC(=S)N(C(C)CC)C1=O (stereo not given)	Pol eta inh-1 79µM | Pol kappa inh-2 27
Cc1ccoc1C(=O)NCc1occc1C(=O)O	Pol kappa inh-1 inconclusive, Pol iota inh inconclusive, Pol eta inh-1 6.3µM (no result: TDP1 block) | Pol eta inh-2 30
NC(=O)/C(=C\c1ccco1)NC(=O)c1ccc(Br)o1	none (no result: POLB inh, TDP1 block)
Cn1c(=O)c(Nc2ccc(O)cc2)c2c3c(cccc31)C(=O)c1ccccc1-2	Pol kappa inh-1 inconclusive, POLB inh 32µM, Pol iota inh 16µM, Pol eta inh-1 14µM, FEN1 inhibitor inconclusive | Pol eta inh-2 inconclusive
O=C(O)/C(=C/c1ccco1)NC(=O)c1ccccc1	POLB inh 40µM, TDP1 block inconclusive, Pol iota inh inconclusive, Pol eta inh-1 11µM | Pol kappa inh-2 47 | Pol eta inh-2 inconclusive
Cc1cc(-c2ccccc2C(=O)O)on1	none
CCOC(=O)c1ccc(-c2ccc(/C=C(\C#N)c3nc4ccc(C)cc4[nH]3)o2)cc1	POLB inh inconclusive (no result: Pol eta inh-1)
COc1ccc(NC(=O)N2CC3(CCN(C(=O)c4ccncc4)CC3)C2)cc1	none (no result: POLB inh, TDP1 block, Pol iota inh, Pol eta inh-1, FEN1 inhibitor)
c1ccc2c(C(c3c[nH]c4ccccc34)c3c[nH]c4ccccc34)c[nH]c2c1	none (no result: POLB inh, TDP1 block, Pol eta inh-1)
COc1cccc(-n2c(SCC(=O)Nc3cc(C)ccc3C)nc3c(oc4ccccc43)c2=O)c1	none
Cc1nnc(NC(=O)C2CCN(C(=O)c3ccsc3)CC2)s1	none (no result: POLB inh, TDP1 block, Pol eta inh-1)
CN(C)c1ccc(Cn2ccc3ccccc32)cc1	FEN1 inhibitor inconclusive (no result: POLB inh, TDP1 block, Pol eta inh-1)
CC(=O)Nc1ccccc1OC1=N[S+](=O)([O-])c2ccccc21	none (no result: Pol kappa inh-1, POLB inh, Pol iota inh, Pol eta inh-1, FEN1 inhibitor)
CCN1C(=O)/C(=C/c2cn(-c3ccccc3)nc2-c2cccnc2)SC1=S	none (no result: POLB inh, TDP1 block)
COc1ccc(NC(=O)CSc2ncnc3sc(C)cc23)cc1	none
O=C(CCS(=O)(=O)c1ccc(Br)cc1)Nc1ccc(Cl)c(C(F)(F)F)c1	Pol eta inh-1 inconclusive | Pol kappa inh-2 19 | Pol eta inh-2 inconclusive
COc1cc(/C=N/NC(=O)C(Cc2c[nH]c3ccccc23)NC(=O)OCc2ccccc2)cc([N+](=O)[O-])c1O (stereo not given)	Pol kappa inh-1 inconclusive, POLB inh 50µM, Pol iota inh inconclusive, Pol eta inh-1 20µM | Pol eta inh-2 inconclusive
Cc1ccccc1N/N=C/c1sc(=O)n(Cc2cccc(C(=O)O)c2)c1Cl	POLB inh inconclusive, Pol iota inh inconclusive, Pol eta inh-1 inconclusive (no result: TDP1 block) | Pol eta inh-2 inconclusive
O=C(O)CCC(=O)Nc1ccc2c(c1)Cc1cc(NC(=O)CCC(=O)O)ccc1-2	POLB inh 44.7µM, Pol eta inh-1 25.1µM (no result: TDP1 block) | Pol eta inh-2 inconclusive
O=C1c2ccccc2CCc2ccccc21	none (no result: POLB inh, TDP1 block)
COc1ccc(NC(=O)Cn2cc(S(=O)(=O)Cc3ccc(F)cc3)c3ccccc32)cc1OC	Pol iota inh inconclusive, Pol eta inh-1 50µM | Pol kappa inh-2 inconclusive
O=S(=O)(c1ccccc1Cl)N1CCN(c2nc(-c3cccs3)nc3ccccc23)CC1	none (no result: POLB inh, Pol eta inh-1)
CN1CCC(N(C)C(=O)/C=C/c2cn(-c3ccccc3)nc2-c2cccs2)CC1	none
CCn1cc(CNC(=O)c2cc(-c3ccc(C)cc3)nc3ccc(Br)cc23)c(C)n1	POLB inh inconclusive, Pol iota inh inconclusive, Pol eta inh-1 inconclusive
Cc1ccc(NS(=O)(=O)c2ccc3c(c2)CCC(=O)N3)cc1F	none (no result: Pol kappa inh-1, POLB inh, Pol iota inh, Pol eta inh-1, FEN1 inhibitor)
COc1ccc2oc(=O)c(/C(C)=N/Nc3nc(-c4cc(C)ccc4C)cs3)cc2c1	none
O=C(COc1ccccc1[N+](=O)[O-])N/N=C/c1ccc(O)c([N+](=O)[O-])c1	Pol eta inh-1 inconclusive
Cc1ccc(N2CCN(C(=O)c3cnn(-c4ccc(F)cc4F)c3C3CCN(C(=O)OC(C)(C)C)CC3)CC2)c(C)c1	none
C=C[C@](C)(O)CCC1C(=C)CC(O)C2C(C)(C)CCCC12C (stereo not given in full)	none (no result: POLB inh, Pol iota inh, Pol eta inh-1, FEN1 inhibitor)

Screening data as filed in PubChem.
